Where “and” joins values, the source holds several entries; their conditions need not be identical. Equal entries are not always repeated. The panel holds about 83,000 compounds, 20% with a hit somewhere; the sample as a whole holds those more often.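 Assay: single dose, 48 h. Readout: percent growth (0 = no net growth; negative = cell death). Active: <10.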 A number with no mark means an inactive call. Calls of active or inactive are those of the source.

This test concerns MDA-MB-468 breast. The test is described as follows: NCI-60 one-dose screen, 48 h (100 = growth as untreated, 0 = no growth, -100 = all killed). As to conditions: 10 µM unless noted.
`C/C=C/C=N/NC(=S)Nc1ccccc1`: the growth was 107%.

`CCOc1nc(-c2ccccc2)cc2c(O)c(C(=O)N/N=C/c3ccccc3O)[nH]c(=O)c12`: the growth was 88.6%.

In the case of `O=C(O)CCN1CCN(c2cccc(Cl)c2)CC1`, the growth is 103%.

For `Cc1csc2ccc(Cl)cc12`, the growth is 96.8%.

Turning to `C=C1CCC[C@]2(C)CCC[C@H](C)[C@@H](OC(C)=O)[C@@H]3OC(=O)C(=C)[C@@H]3C[C@H]1O2`, the growth is 31.8%.

Turning to `COC(=O)c1nc(-c2ccccc2)oc1S(=O)(=O)n1nc(-c2ccccc2)cc1N`, the growth is 74.6%.

`CCCCCCCCCCC(C(O)c1ccccc1)N1CCCCC1` (stereo not given): the growth was -21.9% (active).

For the compound `C[C@H]1O[C@@H](O[C@H]2[C@@H](O)C[C@H](O[C@H]3[C@@H](O)C[C@H](O[C@H]4CC[C@]5(C)C6C[C@@H](O)[C@]7(C)[C@@H](C8=CC(=O)OC8)CC[C@]7(O)C6CC[C@@H]5C4)O[C@@H]3C)O[C@@H]2C)C[C@H](O)[C@@H]1O` (stereo not given in full), the growth was -61.7% (active).

Take `COC1=C(OC)C(=O)C(OC)=C(OC)C1=O`: the growth is 33.4%.

Turning to `COc1ccc(C(=O)NNc2nc(Cl)nc(N3CCN(C(c4ccccc4)c4ccccc4)CC3)n2)cc1`, the growth is -31.9% (active).

`CCN(CC)CCCOc1ccc2ncnc(Nc3ccc(Oc4cccc(C(F)(F)F)c4)c(Cl)c3)c2c1`: the growth is -64.7% (active).

`O=C1N(c2ccccc2)C(=S)N[C@]12[C@H](c1ccccc1)C1CCCN1[C@]21C(=O)NC2C=CC(Cl)=C[C@H]21` (stereo not given in full): the growth was 99.7%.

On to `CCc1c(C(=O)N[C@@H](C(=O)OCc2ccccc2)C(C)O)[nH]c2ccc(Cl)cc12` (stereo not given in full), for which the growth was 79.1%.

As for `c1ccc2[nH]c(SSc3nc4ncncc4[nH]3)nc2c1`, the growth was 11.3%.

Consider `Nc1nc2c(nnn2Cc2ccc(Cl)c(Cl)c2)c(=O)[nH]1`, for which the growth was 103%.

Take `CN(C)c1ccc(N=Nc2ccc(Br)cn2)c(O)c1`: the growth was -6.7% (active).

As to `Cc1cccc(C[C@H](NC(=O)Nc2ccc(Cl)cc2F)C(=O)N[C@@H]2C(=O)N3C[C@H](O)C[C@H]3C(=O)N3CCCC[C@H]3C(=O)N[C@@H](C)C(=O)N3C[C@H](C)C[C@H]3C(=O)O[C@H]2C)c1`, the growth is -7.94% (active).

For `COc1ccc(-c2nn(-c3cccc(Cl)c3)cc2C2CC(c3ccccc3)=NN2C(C)=O)cc1` (stereo not given), the growth was 80.9%.

With `CCOC(=O)C1C(=O)NC(C(=O)OCC)(C(=O)OCC)C1CC` (stereo not given), the growth is 108%.

In the case of `C=C1C(=O)O[C@H]2[C@H]1CC/C(Cn1cc(-c3cc(C)c(C)cc3C)nn1)=C\CC[C@@]1(C)O[C@@H]21`, the growth is -75.6% (active).

`NCCNC(=O)c1cccc(COc2ccccc2NC(=O)c2cc(Cl)c(Cl)[nH]2)c1`: the growth is 96%.

For the compound `Cc1c(Cl)cccc1NC(=O)c1sc2nc3c(cc2c1N)CCCCCC3`, the growth was 26.5%.

In the case of `COc1cc2oc3cc(=O)cc4oc(-c5ccccc5)cc(c2c2c1CCC(c1ccccc1)O2)c43` (stereo not given), the growth was 61.8%.

Regarding `O=Nc1ccc(O)c(=O)cc1`, the growth is -53.1% (active).

As to `COC(=O)c1c2c(c(C)[n+]([O-])c1C)C(=O)C=C(NCc1ccc(OC)cc1)C2=O`, the growth is -61% (active).

In the case of `CC(=O)Nc1ccc(/C=C/C(=O)c2ccccc2)cc1`, the growth was 52%.

As for `COc1cc2c(c(OC)c1OC)C(=O)CC(c1cccc(C(=O)Nc3ccccc3Br)c1)O2` (stereo not given), the growth was 79.1%.

Take `COC(=O)C(N)CSC(c1ccccc1)(c1ccccc1)c1ccccc1` (stereo not given): the growth was 11.5%.

For `O=C(O)CCCN1C(=O)NC2(C1=O)c1ccccc1-c1ccccc12`, the growth is 98.2%.

Turning to `CCOc1ccc(NC(=O)c2ccoc2COc2ccccc2)cc1`, the growth was 113%.

Take `O=C1CCC(=O)N1Cc1ccccc1`: the growth was 88.2%.

Consider `COc1ccc2c(ccn2C(=O)N2c3ccccc3Sc3ccccc32)c1`, for which the growth was 21.8%.

Turning to `COc1cc2c(cc1OC)C1(C)N(CC2)C(=O)OC1(C)C` (stereo not given), the growth was 93.1%.

Consider `CC1C(=O)NC2=Nc3ccccc3C(=O)NN21` (stereo not given), for which the growth was 93.7%.

`C=C(c1ccc(OC)c(/C=C/C(=O)c2ccc3c(c2)OCO3)c1)c1cc(OC)c(OC)c(OC)c1`: the growth was 37.4%.

For the compound `Nc1nc(N)c2c(n1)NC(c1ccccc1)CC(c1ccc(Nc3nc(NCCO)nc(Nc4ccc(Cl)cc4)n3)cc1)=N2` (stereo not given), the growth is -70.1% (active).

As for `CCN(CC)CCCC(C)N(Cc1ccccc1)CC(O)c1ccc(Cl)cc1` (stereo not given), the growth was 91.2% and 104%.

Take `Cc1ccc(-c2onc3c(=O)[nH]nc(-c4ccccc4)c23)cc1`: the growth was 29.5%.

`C=CCN(CC=C)C(=O)[C@H](CC)[C@@H]1CC[C@@H](C)[C@@H]([C@H](C)[C@@H](O)[C@@H](C)C(=O)[C@H](CC)C2O[C@]3(C=C[C@@H](O)[C@]4(CC[C@@](C)([C@H]5CC[C@](O)(CC)[C@H](C)O5)O4)O3)[C@H](C)C[C@@H]2C)O1` (stereo not given in full): the growth is -19.1% (active).

Turning to `CCN1C(=O)N(CC)C2Nn3c(s/c(=C4\C(=O)Nc5ccccc54)c3=O)=NC21` (stereo not given), the growth is 5.05% (active).

The values above are taken from PubChem BioAssay (NCI).
